Values joined by “and” are separate entries in the source; they are usually repeats but may differ in a detail not shown here. Identical values can stand only once. Inconclusive results are not listed. Active and inactive are the calls of the source. The call rests on the fitted dose curve; in most records, active means well fitted curve in the direction sought with a large enough effect in the repeat runs; inconclusive means weak or mixed curves; inactive means no such curve, though single readings can be large; an effect the other way counts as inactive or inconclusive.
How the values were obtained:
[1] = Caspase-3/7 induction in HepG2 cells by small molecules, qHTS assay (AID 1346978); further: nearly all actives have a fitted effect of over 15% in size
Summary of the method: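 Wild-type HepG2 cells (2,000/well) were settled 5 h at 37 C, 5% CO2, then exposed to compounds in DMSO for 17 h. Caspase-3/7 activity was read by luminescence 30 min after adding Caspase-Glo 3/7 reagent at room temperature.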

[2] = Caspase-3/7 induction in CHO-K1 cells by small molecules, qHTS cell viability counter screen (AID 1346979); further: nearly all actives have a fitted effect of over 35% in size
Summary of the method: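 Wild-type CHO-K1 cells were seeded at 1,500 per well, rested 5hr at 37 C, then exposed to compounds in DMSO. After 16hr, CellTiter-Fluor reagent was added and fluorescence read 1hr later as the viability measure.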

[3] = Caspase-3/7 induction in CHO-K1 cells by small molecules, qHTS assay (AID 1346980); further: nearly all actives have a fitted effect of over 15% in size
Summary of the method: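 Wild-type cells were seeded at 1,500 per well and settled 5 hr at 37 C, 5% CO2, then exposed to DMSO-dissolved compounds for 17 hr. Caspase-Glo 3/7 reagent was added, and luminescence was read after 30min at room temperature.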

[4] = Caspase-3/7 induction in HepG2 cells by small molecules, qHTS cell viability counter screen (AID 1346981); further: series mostly up to about 92 µM; nearly all actives have a fitted effect of over 30% in size
Summary of the method: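 Wild-type HepG2 cells, 2,000/well, settled 5 hr at 37 C, 5% CO2 before compound addition. Viability read by CellTiter-Fluor fluorescence, reagent added after 16 hr compound exposure, then 1 hr at 37C, in the same wells as the caspase read.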

[5] = molecular target: Nuclear receptor subfamily 1 group I member 2 (Homo sapiens) (UniProt O75469); experiment: Human pregnane X receptor (PXR) small molecule agonists, qHTS assay (AID 1346982); further: nearly all actives have a fitted effect of over 35% in size; further: potency means the concentration at half of the fitted maximal effect
Nuclear receptor subfamily 1 group I member 2 (Homo sapiens), sequence (O75469 whole entry, looked up): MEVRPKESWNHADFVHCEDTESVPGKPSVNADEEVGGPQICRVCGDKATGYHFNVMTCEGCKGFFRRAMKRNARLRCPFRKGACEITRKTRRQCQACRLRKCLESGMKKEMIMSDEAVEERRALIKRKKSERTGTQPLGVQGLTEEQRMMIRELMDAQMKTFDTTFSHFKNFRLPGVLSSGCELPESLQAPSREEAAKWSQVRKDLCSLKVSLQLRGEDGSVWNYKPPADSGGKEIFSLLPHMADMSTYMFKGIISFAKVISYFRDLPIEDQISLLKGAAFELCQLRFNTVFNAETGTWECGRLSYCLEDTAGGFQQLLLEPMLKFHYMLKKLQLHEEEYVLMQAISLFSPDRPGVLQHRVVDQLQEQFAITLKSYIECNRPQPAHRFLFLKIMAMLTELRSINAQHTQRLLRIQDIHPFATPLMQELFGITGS
Summary of the method: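 PXR-Luc HepG2 reporter cells (CYP3A4-driven luciferase) in 5% charcoal-stripped FBS medium, plated 5 h before compound addition, then treated 24 h at 37C. Luciferase read by ONE-Glo luminescence after 30 min at room temperature.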

[6] = molecular target: Cytochrome P450 2D6 (Homo sapiens) (UniProt P10635); experiment: Cytochrome P450 Family 2 Subfamily D Member 6 (CYP2D6) small molecule antagonists: luciferase reporter qHTS assay (AID 1671196); further: nearly all actives have a fitted effect of over 50% in size; further: potency means the concentration at half of the fitted maximal effect
Cytochrome P450 2D6 (Homo sapiens), sequence (P10635 whole entry, looked up): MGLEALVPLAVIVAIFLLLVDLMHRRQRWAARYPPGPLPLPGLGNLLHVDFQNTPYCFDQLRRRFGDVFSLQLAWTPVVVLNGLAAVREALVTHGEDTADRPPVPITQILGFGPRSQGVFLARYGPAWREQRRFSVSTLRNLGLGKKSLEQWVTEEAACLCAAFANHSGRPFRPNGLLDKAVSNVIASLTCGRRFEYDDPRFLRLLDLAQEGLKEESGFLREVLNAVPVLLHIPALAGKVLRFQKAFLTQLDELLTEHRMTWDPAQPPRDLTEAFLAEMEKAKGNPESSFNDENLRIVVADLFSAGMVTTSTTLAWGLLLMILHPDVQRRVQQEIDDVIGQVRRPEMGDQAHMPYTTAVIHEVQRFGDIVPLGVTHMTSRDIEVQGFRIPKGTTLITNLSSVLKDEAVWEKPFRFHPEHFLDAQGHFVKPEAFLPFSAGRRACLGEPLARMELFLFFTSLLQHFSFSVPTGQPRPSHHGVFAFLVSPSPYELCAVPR
Summary of the method: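 Cell-free P450-Glo system: CYP2D6 with proluciferin substrate was pre-incubated with compound for 10 min, then reacted with NADPH regeneration for 1 h at room temperature. Luciferin product was detected after 20 min, and data were reported as relative luminescence units.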

[7] = molecular target: Nuclear receptor subfamily 1 group I member 2 (Rattus norvegicus) (UniProt Q9R1A7); experiment: Rat pregnane X receptor (rPXR) activation by small molecules, qHTS assay (AID 1346983); conditions: rPXR luciferase reporter cells, One-Glo luminescence, 24 h; max activation: hits give high values; further: nearly all actives have a fitted effect of over 20% in size
Nuclear receptor subfamily 1 group I member 2 (Rattus norvegicus), sequence (Q9R1A7 whole entry, looked up): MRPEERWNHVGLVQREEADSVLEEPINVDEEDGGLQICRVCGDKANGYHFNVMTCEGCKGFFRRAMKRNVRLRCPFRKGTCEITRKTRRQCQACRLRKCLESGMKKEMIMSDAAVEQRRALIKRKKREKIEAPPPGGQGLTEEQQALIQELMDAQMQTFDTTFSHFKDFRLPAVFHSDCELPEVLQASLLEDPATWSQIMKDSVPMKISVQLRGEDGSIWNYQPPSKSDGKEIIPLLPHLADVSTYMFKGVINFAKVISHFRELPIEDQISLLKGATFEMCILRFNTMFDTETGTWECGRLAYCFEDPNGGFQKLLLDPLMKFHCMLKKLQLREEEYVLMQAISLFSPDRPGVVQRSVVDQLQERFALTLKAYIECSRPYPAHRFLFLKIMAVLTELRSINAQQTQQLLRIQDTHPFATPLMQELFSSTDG
Summary of the method: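 Cell-based rPXR luciferase reporter assay, 2,000 cells per well, rested 5hr at 37 C before compound addition in DMSO, then 24 hr at 37 C. One-Glo reagent was added and luminescence read after 30 min at room temperature.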

[8] = molecular target: Nuclear receptor subfamily 1 group I member 2 (Homo sapiens) (UniProt O75469); experiment: CYP3A4 induction through human pregnane X receptor (PXR) by small molecules, qHTS assay (AID 1346984); further: nearly all actives have a fitted effect of over 40% in size; further: potency means the concentration at half of the fitted maximal effect
Summary of the method: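 DPX-2 HepG2 cells carrying a PXR response element and CYP3A4-promoter luciferase construct, treated with compounds 24 hr at 37C. Then P450-Glo CYP3A4 Luciferin-IPA substrate (3uM final) for 3 hr at 37C, One-Glo added, luminescence read.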

[9] = molecular target: Nuclear receptor subfamily 1 group I member 2 (Homo sapiens) (UniProt O75469); experiment: Human pregnane X receptor (PXR) activation by small molecules, qHTS assay (AID 1346985); further: nearly all actives have a fitted effect of over 40% in size
Summary of the method: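 DPX-2 cells (HepG2 co-transfected with a PXR response element and a CYP3A4-promoter luciferase construct) were seeded at 2,000 per well, rested 5 hr at 37C, then exposed to DMSO-dissolved compounds for 24 hr. Activation was read as luciferase luminescence.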

[10] = molecular target: Cytochrome P450 2C19 (Homo sapiens) (UniProt P33261); experiment: Cytochrome P450 Family 2 Subfamily C Member 19 (CYP2C19) small molecule antagonists: luciferase reporter qHTS assay (AID 1671197); further: series mostly up to about 120 µM; nearly all actives have a fitted effect of over 65% in size
Cytochrome P450 2C19 (Homo sapiens), sequence (P33261 whole entry, looked up): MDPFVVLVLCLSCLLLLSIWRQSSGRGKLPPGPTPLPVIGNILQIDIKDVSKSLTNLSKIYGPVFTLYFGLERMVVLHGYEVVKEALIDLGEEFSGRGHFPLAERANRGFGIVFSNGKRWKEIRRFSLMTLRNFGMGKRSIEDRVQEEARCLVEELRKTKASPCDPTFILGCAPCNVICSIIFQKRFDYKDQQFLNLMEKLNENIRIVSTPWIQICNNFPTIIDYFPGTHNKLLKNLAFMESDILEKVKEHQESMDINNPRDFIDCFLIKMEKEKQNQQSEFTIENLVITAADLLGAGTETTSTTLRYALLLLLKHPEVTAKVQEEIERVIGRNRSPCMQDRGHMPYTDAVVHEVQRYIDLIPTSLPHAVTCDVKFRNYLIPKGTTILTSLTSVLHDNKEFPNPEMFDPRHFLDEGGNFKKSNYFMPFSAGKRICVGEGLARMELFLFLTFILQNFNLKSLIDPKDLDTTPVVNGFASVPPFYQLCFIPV
Summary of the method: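 Light output is proportional to CYP2C19 activity: proluciferin substrate is converted to luciferin, then detected by a luciferin detection reagent that also stops the 1 h, 37C NADPH-driven reaction. Ketoconazole serves as positive control.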
On the % scale 0 is the no-effect control and ±100 the full control effect.

CCC(C)(CCCC(C)C)OC(C)=O (stereo unspecified)
inactive: outcome [1] | Potency [2] | outcome [3] | Potency [4] | Potency [5] | Potency [6]

Cc1cccc(C)c1NC(=O)CC12CCCN1CCC2
inactive: outcome [1] | Potency [2] | outcome [3] | Potency [4] | Potency [5] | max activation [7] 6.3% | Potency [8] | Potency [9] | Potency [10]

C1CCC2=NCCCN2CC1
inactive: outcome [1] | Potency [2] | outcome [3] | Potency [4]

O=C(O)Cc1csc(-c2ccc(Cl)cc2)n1
inactive: outcome [1] | Potency [2] | outcome [3] | Potency [4] | Potency [5] | max activation [7] -2.73% | Potency [8] | Potency [9] | Potency [6] | Potency [10]

NC(=O)N[C@@H](CCC(=O)O)C(=O)O
inactive: outcome [1] | Potency [2] | outcome [3] | Potency [4] | Potency [5] | max activation [7] -3.04% | Potency [8] | Potency [9] | Potency [6] | Potency [10]

O=C1NC(=O)C2CC=CCC12 (stereo unspecified)
inactive: outcome [1] | Potency [2] | outcome [3]

CN1[C@@H]2CC[C@H]1CC(OC(=O)C(O)c1ccccc1)C2 (stereo partly specified)
inactive: outcome [1] | Potency [2] | outcome [3] | Potency [4] | Potency [5] | max activation [7] 2.11% and -0.222% | Potency [8] | Potency [9] | Potency [6] | Potency [10]

c1coc(CNc2ncnc3nc[nH]c23)c1
inactive: outcome [1] | Potency [2] | outcome [3] | Potency [4]

COc1cccc(OC)c1C(=O)N[C@@H]1C(=O)N2[C@@H]1SC(C)(C)[C@@H]2C(=O)O
inactive: outcome [1] | Potency [2] | outcome [3] | Potency [4] | Potency [5] | max activation [7] -1.79% | Potency [8] | Potency [9] | Potency [6] | Potency [10]

Nc1ccn([C@@H]2O[C@H](CO)[C@@H](O)C2O)c(=O)n1 (stereo partly specified)
inactive: outcome [1] | Potency [2] | outcome [3] | Potency [4] | Potency [5] | max activation [7] -0.294% | Potency [9] | Potency [6]

CC(=O)Oc1cccc(C)c1
inactive: outcome [1] | Potency [2] | outcome [3] | Potency [4] | Potency [5] | max activation [7] -3.04% | Potency [8] | Potency [9] | Potency [6] | Potency [10]

CCCCCCC1CCC(=O)O1 (stereo unspecified)
inactive: outcome [1] | Potency [2] | outcome [3] | Potency [4] | Potency [5] | Potency [6]

CC(C)C[C@@H](N)C(=O)O
inactive: caspase activation [1] -0.781% [at 19 µM] | activity change, negative = cytotoxicity [2] -2.25% [at 19 µM] | caspase-3/7 activation [3] -0.0944% [at 19 µM] | activity change, negative = cytotoxicity [4] 1.16% [at 19 µM]

Nc1ccccn1
inactive: outcome [1] | Potency [2] | outcome [3] | Potency [4]

CC(C)(C#N)Nc1nc(Cl)nc(NC2CC2)n1
active: Potency [5] 27.3 µM
inactive: outcome [1] | Potency [2] | outcome [3] | Potency [4]

C[C@@H]1CCC[C@H](C)N1
inactive: outcome [1] | Potency [2] | outcome [3] | Potency [4] | Potency [5] | max activation [7] -0.283% | Potency [8] | Potency [9] | Potency [6] | Potency [10]

NO
inactive: outcome [1] | Potency [2] | outcome [3] | Potency [4]

C=COC(=O)C(C)(CC)CCC(C)C (stereo unspecified)
inactive: outcome [1] | Potency [2] | outcome [3] | Potency [4] | Potency [5]

NCCCC(N)(C(=O)O)C(F)F (stereo unspecified)
inactive: outcome [1] | Potency [2] | outcome [3] | Potency [4]

CN1CC(=O)N/C1=N/C(=O)Nc1cccc(Cl)c1
active: Potency [5] 13.3 µM
inactive: outcome [1] | Potency [2] | outcome [3] | Potency [4] | Potency [8] | Potency [9] | Potency [10]

CO[C@@]1(NC(=O)C(C(=O)O)c2ccc(O)cc2)C(=O)N2C(C(=O)O)=C(CSc3nnnn3C)CO[C@@H]21 (stereo partly specified)
inactive: outcome [1] | Potency [2] | outcome [3] | Potency [4] | Potency [5] | max activation [7] -4.79% | Potency [8] | Potency [9] | Potency [6] | Potency [10]

CO/N=C(\C(=O)N[C@@H]1C(=O)N2C(C(=O)O)=C(CSc3nc(=O)c(O)nn3C)CS[C@H]12)c1csc(N)n1
inactive: outcome [1] | Potency [2] | outcome [3] | Potency [4] | Potency [5] | max activation [7] -3.34% | Potency [8] | Potency [9] | Potency [10]

Cc1ccc(C(=O)Nc2ccc(S(=O)(=O)O)c3cc(S(=O)(=O)O)cc(S(=O)(=O)O)c23)cc1NC(=O)c1cccc(NC(=O)Nc2cccc(C(=O)Nc3cc(C(=O)Nc4ccc(S(=O)(=O)O)c5cc(S(=O)(=O)O)cc(S(=O)(=O)O)c45)ccc3C)c2)c1
inactive: outcome [1] | Potency [2] | outcome [3] | Potency [4] | Potency [5] | max activation [7] -1.36% | Potency [8] | Potency [9]

C[N+]12CCC(CC1)C(OC(=O)C(O)(c1ccccc1)c1ccccc1)C2 (stereo unspecified)
inactive: outcome [1] | Potency [2] | outcome [3] | Potency [4] | Potency [5] | max activation [7] -2.26% | Potency [8] | Potency [9] | Potency [10]

CC[N+](C)(CC)CCOC(=O)C1c2ccccc2Oc2ccccc21
inactive: outcome [1] | Potency [2] | outcome [3] | Potency [4] | Potency [5] | max activation [7] 0.786% | Potency [8] | Potency [10]
active: Potency [6] 2.75 µM

CC1=C(C/C=C(\C)CCC[C@H](C)CCC[C@H](C)CCCC(C)C)C(=O)c2ccccc2C1=O
active: Potency [8] 11.2 µM
inactive: outcome [1] | Potency [2] | outcome [3] | Potency [4] | Potency [5] | max activation [7] -2.63% | Potency [9] | Potency [10]

CC(C)NNC(=O)c1ccncc1
inactive: outcome [1] | Potency [2] | outcome [3] | Potency [4] | Potency [5] | max activation [7] -0.682% | Potency [8] | Potency [9]

From PubChem BioAssay (Tox21)
